# Pf apPOL inh – Pf-apPOL DNA polymerase inhibition; Recombinant Pf-apPOL, molecular beacon fluorescence, 1.5 h; inhibition, % at 10 µM; 210,000 tested, 0.25% active; AID 1794808
# mHTT-CaM PPI inh – disrupts binding of mutant huntingtin to calmodulin; AlphaScreen His-mHTT/GST-CaM binding, luminescence; P42858; 190,000 tested, 3.6% active; inhibition, % at 15 µM;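 further: 0% = both proteins with DMSO and 100% = one protein alone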
# * = called active by the depositor; i = inactive; / = no result shown. Compounds with a hit are over-represented: about 3.6% of the library has one in this group of screens. No stated cut-off is given here; in the data, active means inhibition above about 50%; inactive means the rest.
SMILES,Pf apPOL inh,mHTT-CaM PPI inh
COc1ccccc1N1CCN(CCNC(=O)C(=O)Nc2cccnc2)CC1,-3,-12
COc1ccc(/C=C2/C(=N)N3C(c4ccccc4)=CSC3=NC2=O)cc1Br,5,10
CC(=O)Nc1ccc(SC[C@H](c2ccccc2)N2CCN(CCc3ccccc3)CCC2=O)cc1,-6,98*
COCCNC(=O)C1(C)CCC(=O)N1CCc1c[nH]c2ccccc12 (stereo not drawn),-1,2
Cc1cccc(NC(=O)CN(C)S(=O)(=O)c2ccc3[nH]c4c(c3c2)CCCC4)c1,3,64*
COc1cccc(N2CCN(c3ncc4c(n3)CCN(Cc3cccc(F)c3)C4)CC2)c1,-3,58*
CCOCC(=O)N1CCCC(c2ccnc(Nc3ccc(C)cc3)n2)C1 (stereo not drawn),-3,38
O=C(O)c1cc(-n2cccc2)ccc1Cl,18,72*
CCC(C)c1ccccc1OCCN1CCOCC1 (stereo not drawn),-3,3
COc1cc(C=Nc2c(-c3ccc(O)c(OC)c3)nc3ccccn23)ccc1O,7,60*
O=C(Nc1cccc(-c2nc3ncccc3o2)c1)c1cccc(Cl)c1Cl,-8,20
CCCCC(=O)NC(c1ccccc1OC)c1cc(Cl)c2cccnc2c1O (stereo not drawn),-11,7
NC(=O)CSc1cccc2cccnc12,-3,83*
O=[N+]([O-])c1ccc(CSc2n[nH]c(-c3ccccc3)n2)cc1,-3,5
COc1ccc(OC)c(C2N(c3cc(C)on3)C(=O)C3CCCN32)c1 (stereo not drawn),-3,0
Cc1cc(C)n2nc(SCC(=O)NCCCN3CCOCC3)nc2n1,-13,23
O=C(NCc1cccc(Cl)c1)C1CCN(c2nnc(-c3ccccc3)o2)CC1,-3,15
O=C(Cc1cccc(F)c1)N1CCC(OCc2nc(C3CC3)no2)CC1,-6,-6
C=CCc1ccc(OCC(O)CN2CCN(c3ccccc3)CC2)c(OC)c1 (stereo not drawn),0,40
Cn1nc(C(=O)NCc2ccc(F)cc2)c2c1CCN(C(=O)c1cccs1)C2,-12,0
Clc1ccc(OC2=C(c3ccccc3)N3CCN=C3S2)cc1,0,60*
CC1CCN(c2ccc(N3CCC(C(=O)NCc4ccccn4)CC3)nn2)CC1,-6,71*
CC(C)C1NC2(CCN(C(=O)c3ccccc3)CC2)N(Cc2cccnc2)C1=O (stereo not drawn),-4,-3
Cc1cccc(NC(=O)N2CCN(Cc3nc4cccnc4n3-c3cccc(F)c3)CC2)c1,4,14
Cc1c(O)ccc2c(CN3CCC(C)CC3)cc(=O)oc12,-6,-2
SMILES,Pf apPOL inh,mHTT-CaM PPI inh
CCC(=O)N1CCc2c(c(COCc3ccc(C)cc3)nn2C)C1,-2,14
COc1ccc(-c2nnc(C)c(N3CCC(C)CC3)n2)cc1,-2,8
Oc1ccc(/C=N\Nc2nncn2/N=C\c2ccc(O)c(O)c2)cc1O,/,i
O=C(CCC1CCN(c2cc(NC3CC3)ncn2)CC1)NCCc1ccccn1,-6,0
CC1CCN(S(=O)(=O)c2cccn(Cc3ccccc3)c2=O)CC1,-2,-10
Cc1ccc(NC(=O)CN2CCC3(CC2)N=C(c2ccccc2)C(=O)N3)c(C)c1,-4,56*
O=C1NN(c2ccc(Cl)c(Cl)c2)C(=O)/C1=C/c1ccc(O)c(O)c1,-1,73*
COc1ccccc1NC(=O)N1CCc2c(c(COCc3cccc(F)c3)nn2C)C1,-3,20
CCN1C(=O)/C(=C\c2nc3ccccc3c(=O)n2-c2ccccc2C)c2ccccc21,-2,63*
Cc1ccc2c(c1)N(Cc1cc(F)cc(F)c1)N=C(C(=O)N1CCCC1)S2(=O)=O,-1,1
COc1ccc(/C=C(/NC(=O)c2ccccc2)C(=O)O)c(OC)c1OC,-4,-5
O=C1C(=Cc2ccco2)Oc2c1ccc1c2CN(Cc2ccc3c(c2)OCO3)CO1,-7,48
OC(COCCOc1ccc(F)cc1)CN1CCOCC1 (stereo not drawn),2,-11
COc1ccccc1[C@@H]1C(c2cccc(C)c2)=NN(c2ccc(Br)cc2)[C@H]1C(=O)N1CCOC1=O,-9,-16
Cc1cccc(NC(=O)COc2c(C)cc(Cl)cc2Cl)n1,58*,-8
N#Cc1cccc(CN2CCCC(c3nc(-c4ccncc4)n[nH]3)C2)c1 (stereo not drawn),-7,18
Cc1noc(-c2ccc(=O)n(CC(C)C)n2)n1,1,-1
COc1ccc(O)c(C(=O)CC(=O)c2ccccc2C)c1,-10,62*
COc1ccc(C)cc1NC(=O)CSc1ccc(C)cc1,-12,-45
CCOc1ccc(/C=C2\N=C(c3ccc(Cl)cc3)OC2=O)cc1,6,-1
O=c1c2ccccc2c(-c2ccc(Cl)cc2)nn1-c1cc(N2CCNCC2)ccc1[N+](=O)[O-],2,98*
Cc1cccc(N2COc3cc4c(cc3C2)OCO4)c1,-2,59*
O=C1NC(=O)/C(=C/c2cccc(OCc3ccc([N+](=O)[O-])cc3)c2)S1,0,16
Cc1ccc(N2C(=O)CSC2c2cccc([N+](=O)[O-])c2)cc1C (stereo not drawn),0,9
COCCNC(=O)C1(C)CCC(=O)N1CCCc1ccccc1 (stereo not drawn),2,-4
SMILES,Pf apPOL inh,mHTT-CaM PPI inh
COCC(=O)N1CCc2c(c(C(=O)NCc3ccc(Cl)cc3)nn2C)C1,-1,18
COc1ccc2oc(C)c(C(C)=O)c2c1,98*,-7
COCCNC(=O)Cn1c(=O)n(CCC(=O)NCc2ccccc2)c(=O)c2sccc21,7,0
Cc1cc(C2(c3ccc(O)c(C)c3)C(=O)N(Cc3ccccc3)c3ccccc32)ccc1O,-8,95*
Cc1c(Cl)c(C(F)(F)F)nn1CC(=O)Nc1ccc(Cl)c(Cl)c1,-1,100*
Cc1ccnc(Nc2nc(-c3ccc(O)c(O)c3)cs2)c1,0,92*
Fc1ccccc1CN1CCCCC1c1nc(-c2cccnc2)no1 (stereo not drawn),-4,-8
Cc1ccc(NC(=O)c2oc3ccc(S(=O)(=O)N4CCCC4)cc3c2C)c(C)c1,-8,-5
Cc1ccc(Nc2nc(-c3ccc(F)cc3)cs2)cc1,-5,35
O=c1c2c(nc(SCc3ccc([N+](=O)[O-])cc3)n1-c1ccc(Cl)cc1)CCS2,0,7
COc1ccccc1/C=c1\sc2nc(=O)c(Cc3ccccc3)nn2c1=O,-1,2
CCCN1C(=O)/C(=C\c2nc3ccccc3c(=O)n2-c2ccccc2[N+](=O)[O-])c2ccccc21,-16,38
O=C(NCCN1CCCCCC1)c1ccc2c(c1)NC(=O)C1CCCCN21 (stereo not drawn),1,11
CCOc1nc(NCC(=O)O)nc(NCC(=O)O)n1,0,-2

# From PubChem BioAssay
